Reference: PubChem BioAssay (NCATS)
Inconclusive results are not listed. Activity calls are given as the source filed them. Calls come from the whole dose curve; as a rule, active = well fitted curve in the direction sought with a large enough effect; inconclusive = small, poorly fitted or top-dose-only effect, or another doubt; inactive = no such curve, though single readings can be large; an effect the other way counts as inactive or inconclusive.

Key:
[1] = Quantitative High-Throughput drug screen in 47 multiple myeloma cell lines against the NCATS MIPE library collection: H1112_PLB cell viability assay (AID 1918967; note: nearly all actives have a fitted effect of over 30% in size; note: potency is the fitted concentration of half-maximal effect)
How it was run: (§1)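 Myeloma cells (500 per well) were exposed to MIPE 4.0 compounds by pin transfer and incubated 48 hours at 37C, 5% CO2. Viability was read as ATP by CellTiter-Glo luminescence, normalised to DMSO (100%) and media-only (0%) wells.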

[2] = Quantitative High-Throughput drug screen in 47 multiple myeloma cell lines against the NCATS MIPE library collection: KMS12BM_JCRB cell viability assay (AID 1918971); note: nearly all actives have a fitted effect of over 35% in size; note: potency is the fitted concentration of half-maximal effect
How it was run: (§2)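 Approved and investigational drugs from MIPE 4.0 were added by pin tool to 500 cells per well. After 48 hours at 37C, ATP-based CellTiter-Glo luminescence indicated remaining viability.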

[3] = Quantitative High-Throughput drug screen in 47 multiple myeloma cell lines against the NCATS MIPE library collection: MOLP8_DSMZ cell viability assay (AID 1918977); note: nearly all actives have a fitted effect of over 45% in size; note: potency is the fitted concentration of half-maximal effect
How it was run: (§3)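 Readout: median RLU from CellTiter-Glo after 5 min at room temperature. Preceding step was 48 h drug treatment of 500 cells/well at 37 °C, 5% CO2, with DMSO-only and media-only control wells.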

[4] = Quantitative High-Throughput drug screen in 47 multiple myeloma cell lines against the NCATS MIPE library collection: NCIH929_DSMZ cell viability assay (AID 1918978); note: nearly all actives have a fitted effect of over 35% in size; note: potency is the fitted concentration of half-maximal effect
How it was run: as §3

[5] = Quantitative High-Throughput drug screen in 47 multiple myeloma cell lines against the NCATS MIPE library collection: OCIMY1_PLB cell viability assay (AID 1918979); note: nearly all actives have a fitted effect of over 35% in size
How it was run: as §3

[6] = Quantitative High-Throughput drug screen in 47 multiple myeloma cell lines against the NCATS MIPE library collection: MM1S_ATCC cell viability assay (AID 1918980); note: nearly all actives have a fitted effect of over 45% in size; note: potency is the fitted concentration of half-maximal effect
How it was run: as §3

[7] = Quantitative High-Throughput drug screen in 47 multiple myeloma cell lines against the NCATS MIPE library collection: MM1R_ATCC cell viability assay (AID 1918981); note: nearly all actives have a fitted effect of over 35% in size; note: potency is the fitted concentration of half-maximal effect
How it was run: as §3

[8] = Quantitative High-Throughput drug screen in 47 multiple myeloma cell lines against the NCATS MIPE library collection: KMS28PE_JCRB cell viability assay (AID 1918983); note: nearly all actives have a fitted effect of over 35% in size; note: potency is the fitted concentration of half-maximal effect
How it was run: as §3

[9] = Quantitative High-Throughput drug screen in 47 multiple myeloma cell lines against the NCATS MIPE library collection: L363_DSMZ cell viability assay (AID 1918984); note: nearly all actives have a fitted effect of over 40% in size; note: potency is the fitted concentration of half-maximal effect
How it was run: as §3

[10] = Quantitative High-Throughput drug screen in 47 multiple myeloma cell lines against the NCATS MIPE library collection: KMS26_JCRB cell viability assay (AID 1918975); note: nearly all actives have a fitted effect of over 45% in size; note: potency is the fitted concentration of half-maximal effect
How it was run: as §2

[11] = Quantitative High-Throughput drug screen in 47 multiple myeloma cell lines against the NCATS MIPE library collection: LP1_DSMZ cell viability assay (AID 1918982); note: nearly all actives have a fitted effect of over 35% in size; note: potency is the fitted concentration of half-maximal effect
How it was run: as §3

[12] = Quantitative High-Throughput drug screen in 47 multiple myeloma cell lines against the NCATS MIPE library collection: KMS34_JCRB cell viability assay (AID 1918985); note: nearly all actives have a fitted effect of over 40% in size; note: potency is the fitted concentration of half-maximal effect
How it was run: as §3

[13] = Quantitative High-Throughput drug screen in 47 multiple myeloma cell lines against the NCATS MIPE library collection: KMS27_JCRB cell viability assay (AID 1918970); note: nearly all actives have a fitted effect of over 30% in size; note: potency is the fitted concentration of half-maximal effect
How it was run: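 Luminescent ATP read-out (CellTiter-Glo, 5 min at room temperature) after 48 h compound exposure of 500 KMS27_JCRB cells per well; DMSO wells define full viability and media-only wells zero.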

[14] = Quantitative High-Throughput drug screen in 47 multiple myeloma cell lines against the NCATS MIPE library collection: KMS12PE_JCRB cell viability assay (AID 1918972); note: nearly all actives have a fitted effect of over 30% in size; note: potency is the fitted concentration of half-maximal effect
How it was run: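 Relative luminescence from CellTiter-Glo served as the viability signal, referenced to DMSO-treated (100%) and cell-free medium (0%) controls. Treatment lasted 48 hours at 37C with 500 cells per well.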

[15] = Quantitative High-Throughput drug screen in 47 multiple myeloma cell lines against the NCATS MIPE library collection: KMS20_JCRB cell viability assay (AID 1918973); note: nearly all actives have a fitted effect of over 45% in size; note: potency is the fitted concentration of half-maximal effect
How it was run: as §1

[16] = Quantitative High-Throughput drug screen in 47 multiple myeloma cell lines against the NCATS MIPE library collection: OCIMY7_PLB cell viability assay (AID 1918987); note: nearly all actives have a fitted effect of over 65% in size; note: potency is the fitted concentration of half-maximal effect
How it was run: as §3

[17] = Quantitative High-Throughput drug screen in 47 multiple myeloma cell lines against the NCATS MIPE library collection: KMS21BM_JCRB cell viability assay (AID 1918974); conditions: ATP luminescence, 48 h; viability: at 45.8 µM (top of the series) unless noted; note: potency is the fitted concentration of half-maximal effect
How it was run: as §1

[18] = Quantitative High-Throughput drug screen in 47 multiple myeloma cell lines against the NCATS MIPE library collection: Karpas25_ECACC cell viability assay (AID 1918968)
How it was run: as §1

[19] = Quantitative High-Throughput drug screen in 47 multiple myeloma cell lines against the NCATS MIPE library collection: MMM1_PLB cell viability assay (AID 1918976)
How it was run: as §3

Measured: Potency

Cc1n[nH]c(C)c1Cc1sc2c(c1C(=O)N1C[C@H](O)CO1)c(=O)n(C)c(=O)n2CC(C)C
inactive: [1] | [4] | [5] | [7] | [9]
active: [2] 2.64 µM | [3] 0.935 µM | [6] 11.8 µM | [8] 16.6 µM

CNC(=O)c1ccc(N2C(=S)N(c3ccc(C#N)c(C(F)(F)F)c3)C(=O)C2(C)C)cc1F
inactive: [1] | [10] | [3] | [4] | [5] | [7] | [11] | [8] | [9] | [12]
active: [6] 18.7 µM

Cc1ccccc1C(OCCN(C)C)c1ccccc1 (configuration not stated)
inactive: [1] | [13] | [14] | [3] | [5] | [6] | [7] | [11] | [9]

OCCC#Cc1nc(-c2ccc(F)cc2)c(-c2ccncc2)n1CCCc1ccccc1
active: [1] 5.9 µM | [13] 23.5 µM | [14] 18.7 µM | [15] 16.6 µM | [4] 8.33 µM | [9] 5.26 µM | [16] 5.26 µM
inactive: [3] | [7] | [8]

Fc1ccc(Cl)cc1-c1nc(Nc2ccncc2)c2nccnc2n1
active: [14] 0.469 µM
inactive: [1] | [13] | [6] | [16]

CC(C)(C)NCC(O)c1ccc(O)c(CO)c1 (configuration not stated)
active: [6] 0.059 µM | [7] 0.0264 µM
inactive: [1] | [14] | [15] | [17] | [11]

O=c1[nH]cnc2[nH]ncc12
inactive: [1] | [13] | [15] | [3] | [4] | [7] | [11] | [8] | [12] | [16]

C1COC(NC(C2CC2)C2CC2)=N1
inactive: [1] | [15] | [10] | [4] | [6] | [8]

Cc1csc(NC(=O)c2sc3nc4c(c(C(F)(F)F)c3c2N)CCC4)n1
inactive: [1] | [13] | [10] | [3] | [4] | [7]
active: [2] 16.6 µM | [6] 13.2 µM | [11] 20.9 µM | [16] 2.35 µM

OCCn1cc(-c2cnc3nnn(Cc4ccc5ncccc5c4)c3n2)cn1
active: [2] 18.7 µM | [14] 20.9 µM | [6] 9.35 µM | [7] 18.7 µM
inactive: [1] | [13] | [4] | [11] | [8] | [9] | [16]

NC(N)=NC(=O)c1nc(Cl)c(N)nc1N
inactive: [2] | [3] | [5] | [11]
active: [1] 8.33 µM | [13] 14.8 µM | [4] 9.35 µM | [6] 20.9 µM

Cc1ccc(N(CC2=NCCN2)c2cccc(O)c2)cc1
inactive: [15] | [4] | [5]
active: [1] 26.4 µM | [13] 16.6 µM | [6] 20.9 µM | [8] 5.26 µM | [9] 11.8 µM

CCC(C)(C)C(=O)O[C@H]1C[C@@H](C)C=C2C=C[C@H](C)[C@H](CC[C@@H]3C[C@@H](O)CC(=O)O3)[C@H]21
active: [1] 18.7 µM | [13] 6.62 µM | [14] 5.9 µM | [3] 13.2 µM | [4] 13.2 µM | [6] 16.6 µM | [9] 13.2 µM
inactive: [5]

CC(C)OC(=O)C1=CN(C(=O)c2ccc(F)c(F)c2)CC(C)(C)c2c1[nH]c1ccccc21
inactive: [1] | [13] | [15] | [10] | [3] | [4] | [11]

CCN(c1ccccc1)c1cc(NC)[n+](C)c(C)n1
inactive: [1] | [15] | [4] | [5] | [8]
active: [13] 6.62 µM | [2] 14.8 µM | [17] 0.372 µM | [3] 2.09 µM | [7] 16.6 µM | [12] 26.4 µM

CCOC(=O)N1CCC(=C2c3ccc(Cl)cc3CCc3cccnc32)CC1
active: [2] 23.5 µM | [10] 18.7 µM | [6] 29.6 µM | [12] 26.4 µM
inactive: [1] | [14] | [9]

O=C(C1CC1)N1CC[C@@H](Cn2c(-c3ccc(-c4ccc5occc5c4)cc3)nc3cnccc32)C1
active: [14] 29.6 µM | [11] 10.5 µM
inactive: [1] | [5] | [6] | [8]

CC(C)NCC(O)COc1ccc(COCCOC(C)C)cc1 (configuration not stated)
inactive: [1] | [14] | [10] | [4] | [5] | [6] | [11] | [12]

O=C(NOC[C@H](O)CO)c1ccc(F)c(F)c1Nc1ccc(I)cc1F
inactive: [10] | [5] | [11]
active: [1] 0.0148 µM | [13] 0.0105 µM | [15] 0.0662 µM | [17] 0.0296 µM | [6] 16.6 µM | [8] 2.96 µM | [16] 0.0148 µM

O=C(c1cc(Cc2n[nH]c(=O)c3ccccc23)ccc1F)N1CCN(C(=O)C2CC2)CC1
inactive: [2] | [3]
active: [6] 23.5 µM | [16] 2.64 µM

Cc1ccccc1C(C(=O)NC1CCCC1)N(C(=O)Cn1cnc2ccccc21)c1cccc(F)c1 (configuration not stated)
inactive: [13] | [5] | [7] | [8]
active: [18] 20.9 µM | [2] 14.8 µM | [19] 16.6 µM | [4] 18.7 µM | [6] 18.7 µM | [11] 3.32 µM

CCOc1cc(N2CCC(O)CC2)ccc1Nc1ncc2c(n1)N(C)c1ccccc1C(=O)N2C
active: [13] 0.187 µM | [2] 11.8 µM | [14] 1.05 µM | [17] 0.526 µM | [10] 4.18 µM | [6] 5.26 µM | [7] 16.6 µM | [8] 16.6 µM | [9] 0.526 µM | [12] 10.5 µM | [16] 6.62 µM

Cc1[nH]c(=O)c(C#N)cc1-c1ccncc1
active: [13] 1.32 µM | [4] 10.5 µM
inactive: [2] | [10] | [5] | [7] | [8] | [9] | [12]

CC1(C)CNc2cc(NC(=O)c3cccnc3NCc3ccncc3)ccc21
inactive: [13] | [5]
active: [18] 2.09 µM | [14] 4.18 µM | [7] 20.9 µM | [16] 0.372 µM

CN[C@@H](C)C(=O)N[C@H]1CCCC[C@H]2CC[C@@H](C(=O)N[C@@H](c3ccccc3)c3cn(CCCCc4ccc(CCCCn5cc([C@@H](NC(=O)[C@@H]6CC[C@@H]7CCCC[C@H](NC(=O)[C@H](C)NC)C(=O)N76)c6ccccc6)nn5)cc4)nn3)N2C1=O
active: [13] 18.7 µM | [14] 4.69 µM | [15] 4.18 µM | [4] 8.33 µM | [6] 18.7 µM | [16] 0.001 µM
inactive: [2] | [3] | [5] | [8] | [12]
